Unmarked numbers belong to inactive results. Results filed as inconclusive are left out. Activity calls are given as the source filed them.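 How the source made its calls, unless noted: active means cell viability at or below a set limit in both duplicate runs, the limit being the all-compound median minus 4 SD (cut at about 23% in these data, passing the limit was not always enough); inconclusive means no clear call, values can overlap the other calls; inactive means the rest.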

The record followed here is PubChem BioAssay.

A short description of the first assay: viability gain of MRP-1-high H69AR cells under doxorubicin, pilot screen, MRP-1 activator project, CellTiter-Glo, duplicate (AID 807;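 active means viability increase at or above a cutoff of the median across tested compounds plus 3 SD, cut at about 8.5% in these data, passing the limit was not always enough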;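 further: compound pretreatment 18-22 h then 72 h combined with doxorubicin; 0% = doxorubicin alone and 100% = vehicle without doxorubicin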). The settings on record: H69AR viability with doxorubicin, CellTiter-Glo luminescence; at 10 µM; active compounds read high.
In the case of `Cc1ccc(S(=O)(=O)NCc2ccco2)cc1C`, the viability increase is -3.83%.

On to `CCOC(=O)Cn1c(CN2CCc3ccccc3C2)nc2c1c(=O)n(C)c(=O)n2C`, for which the viability increase was -0.76%. The same measure, in the same setting: for `CCc1ccc(C2CC(=O)NC(SCC(=O)OC(C)C)=C2C#N)cc1` (stereo not drawn) the value was 0.08%. Still for that read-out and setting: for `CCNCCNC(=O)c1c(O)c2cccc3c2n(c1=O)CCC3` the value was -3.02%. For `CCN(C(=O)c1sc(N)c(C#N)c1C)C1CCCCC1`, the viability increase was 0.43%. Same read-out and setting: for `COC(=O)C1C(O)=C(C=NCC(C)N=CC2=C(O)C(C(=O)OC)C(C)(C)CC2=O)C(=O)CC1(C)C` (stereo not drawn) the value was -0.55%; for `CCCCNC(=O)CS(=O)Cc1nc(-c2cccc(Cl)c2)oc1C` (stereo not drawn), -0.78%. On the same count and under the same terms, the figure for `CCn1c(SCC(=O)Nc2nnc(C)s2)nc2c(c1=O)SC(C)C2` (stereo not drawn) is 1.14%; for `CC(=O)N1CCC2(CC1)C(C#N)=C(N)Oc1n[nH]c(C)c12` it is 0.18%; for `O=C1c2ccccc2C(O)N1CCN1CCOCC1` (stereo not drawn) it is -1.24%.

Take `Cc1sc2nc(SCC(=O)N3CCOCC3)[nH]c(=O)c2c1C`: the viability increase was -1.93%. Same read-out and setting: the figure for `Cn1nnnc1SCc1nc2ccccc2[nH]1` is 0.69%. Regarding `CCOC(=O)c1cc2c(=O)n3ccccc3nc2n(CCCOC)c1=NC(=O)c1cccnc1`, the viability increase is -4.22%. Still for that read-out and setting: the figure for `COc1c(C)cccc1C(=O)Nc1cc(-c2nn3c(C)nnc3s2)ccc1C` is -5.61%; for `O=C1CC(C(=O)N2CCN(c3ccc(F)cc3)CC2)CN1CCc1ccccc1` (stereo not drawn) it is -2.3%. On the same count and under the same terms, for `CCOc1ccc(S(=O)(=O)N2CCN(S(=O)(=O)c3ccc(OCC)cc3)C(C)C2)cc1` (stereo not drawn) the value was -5.22%; for `O=C(O)CC1C(=O)NCCN1CCCc1ccccc1` (stereo not drawn), -0.23%; for `O=C(NCC1CCCO1)C1CC(=O)N(c2ccc(F)c(Cl)c2)C1` (stereo not drawn), -1.68%.

As for `Cc1ccc(S(=O)(=O)N(C)Cc2nc(-c3ccc(Br)cc3)no2)cc1`, the viability increase was 0.27%.

For the molecule `CCCCN=C(C)C1=C(O)CSC1=O`, the viability increase was -1.7%.

Turning to `C=C(C)Cn1c(C2CC(=O)N(Cc3ccccc3)C2)nc2ccccc21` (stereo not drawn), the viability increase was -1.95%. The same measure, in the same setting: for `O=C(c1ccccc1)N1CCN(c2ccc(NCc3ccc4c(c3)OCO4)cc2)CC1` the value was -3.84%; for `Cc1csc2nc(CNS(=O)(=O)N(C)C)cn12`, -3.46%; for `CCOC(=O)C1CCCCN1Cc1cc(Cl)ccc1O` (stereo not drawn), 0.31%.

A short description of a further assay: growth suppression of beta-catenin knockout HCT116, pilot screen, human colon tumor cells (AID 823).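 Further: 0% = wells killed by 20 µM Hyamine and 100% = untreated DMSO cell wells.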 To be noted: CellTiter-Glo, 60 h, at 10 µM, active compounds read low.
For `c1ccc(N2CCN(c3ncnc4c3oc3ccccc34)CC2)cc1`, the viability (as a rule, a read-out of living cells in per cent, often relative to untreated cells) was 96%. On the same count and under the same terms, the figure for `CCOc1cccc(-c2nc(C(N)=O)c3[nH]c(=O)n(-c4cccc(Cl)c4)c3n2)c1O` is 101%; for `COc1ccc(CC(=O)Nc2c3c(nn2C(C)(C)C)CS(=O)C3)cc1` (stereo not drawn) it is 109%; for `CC1=C(C(=O)OCc2ccccc2)C(c2ccco2)C2=C(CC(C)(C)CC2=O)N1` (stereo not drawn) it is 71.9%. Turning to `COc1ccc(C(=O)O)cc1Nc1cc(C)nc2ncnn12`, the viability is 103%. Same read-out and setting: for `CCOCCCNC(=O)c1cn(CC(C)C)c(=O)c2cc(OC)c(OC)cc12` the value was 98.5%; for `COc1ccccc1C(=O)N1CCN(c2cccc(Cl)c2)CC1`, 15.4% (active). The same measure, in the same setting: for `O=C(NCCn1cc(SCC(=O)N2CCOCC2)c2ccccc21)c1ccccc1` the value was 97%; for `Cc1cc2cc(CNC(=O)c3ccc(Br)o3)ccc2[nH]1`, 86.5%; for `COc1cccc(NC(=O)CN2C(=O)COc3ccc(Cl)cc32)c1`, 90%. Still for that read-out and setting: for `c1csc(Cc2nc(-c3ccc(-n4cccc4)cc3)no2)c1` the value was 106%; for `O=C1C2C3c4ccccc4C(c4ccccc43)C2C(=O)N1Cc1ccco1` (stereo not drawn), 97%; for `COc1cccc(C2CC(=O)N3CN(c4cccc(Cl)c4C)CSC3=C2C#N)c1OC` (stereo not drawn), 73.2%. `O=C(OCC(=O)c1cccs1)c1ccc(NC(=O)c2ccco2)cc1`: the viability is 96.9%. On the same count and under the same terms, for `O=C(Nc1ccc(N2CCN(C(=O)c3ccccc3)CC2)c(Cl)c1)c1ccco1` the value was 67%. Same read-out and setting: for `Cc1ccc(S(=O)(=O)NCc2ccco2)cc1C` the value was 100%. Same read-out and setting: the figure for `CCOC(=O)Cn1c(CN2CCc3ccccc3C2)nc2c1c(=O)n(C)c(=O)n2C` is 84.5%; for `CCc1ccc(C2CC(=O)NC(SCC(=O)OC(C)C)=C2C#N)cc1` (stereo not drawn) it is 78.9%.

With `CCNCCNC(=O)c1c(O)c2cccc3c2n(c1=O)CCC3`, the viability was 82.6%. On to `CCN(C(=O)c1sc(N)c(C#N)c1C)C1CCCCC1`, for which the viability is 92.1%. `COC(=O)C1C(O)=C(C=NCC(C)N=CC2=C(O)C(C(=O)OC)C(C)(C)CC2=O)C(=O)CC1(C)C` (stereo not drawn): the viability was 92.4%. On to `CCCCNC(=O)CS(=O)Cc1nc(-c2cccc(Cl)c2)oc1C` (stereo not drawn), for which the viability is 92.2%. On the same count and under the same terms, for `CCn1c(SCC(=O)Nc2nnc(C)s2)nc2c(c1=O)SC(C)C2` (stereo not drawn) the value was 103%; for `CC(=O)N1CCC2(CC1)C(C#N)=C(N)Oc1n[nH]c(C)c12`, 97.9%. On the same count and under the same terms, for `O=C1c2ccccc2C(O)N1CCN1CCOCC1` (stereo not drawn) the value was 94.5%.

For the molecule `Cc1sc2nc(SCC(=O)N3CCOCC3)[nH]c(=O)c2c1C`, the viability is 105%. Same read-out and setting: the figure for `Cn1nnnc1SCc1nc2ccccc2[nH]1` is 101%; for `CCOC(=O)c1cc2c(=O)n3ccccc3nc2n(CCCOC)c1=NC(=O)c1cccnc1` it is 112%. As to `COc1c(C)cccc1C(=O)Nc1cc(-c2nn3c(C)nnc3s2)ccc1C`, the viability is 73.9%. `O=C1CC(C(=O)N2CCN(c3ccc(F)cc3)CC2)CN1CCc1ccccc1` (stereo not drawn): the viability was 99.2%. `CCOc1ccc(S(=O)(=O)N2CCN(S(=O)(=O)c3ccc(OCC)cc3)C(C)C2)cc1` (stereo not drawn): the viability is 93%.

In the case of `O=C(O)CC1C(=O)NCCN1CCCc1ccccc1` (stereo not drawn), the viability is 97.8%. Same read-out and setting: for `O=C(NCC1CCCO1)C1CC(=O)N(c2ccc(F)c(Cl)c2)C1` (stereo not drawn) the value was 86.7%; for `Cc1ccc(S(=O)(=O)N(C)Cc2nc(-c3ccc(Br)cc3)no2)cc1`, 89.5%; for `CCCCN=C(C)C1=C(O)CSC1=O`, 104%. Turning to `C=C(C)Cn1c(C2CC(=O)N(Cc3ccccc3)C2)nc2ccccc21` (stereo not drawn), the viability was 97.1%.

As for `O=C(c1ccccc1)N1CCN(c2ccc(NCc3ccc4c(c3)OCO4)cc2)CC1`, the viability was 64.7%. Same read-out and setting: the figure for `Cc1csc2nc(CNS(=O)(=O)N(C)C)cn12` is 95.2%. Same read-out and setting: the figure for `CCOC(=O)C1CCCCN1Cc1cc(Cl)ccc1O` (stereo not drawn) is 87%.
